Results on 55 compounds are retold here after PubChem BioAssay AID1347073 (National Center for Advancing Translational Sciences (NCATS), 2019).

Among all 45,000 compounds or so, about 200 (0.44%) were called active. A call without a number means that no potency is given here. Another 7% or so got no clear call; they are omitted. Calls follow the shape of the dose curve; as a rule, active = well fitted activation curve with a large enough effect; inconclusive = small, poorly fitted or top-dose-only effect; inactive = no such curve, though single readings can be large or run the other way. This excerpt belongs to a sample that is enriched for actives.
Potency is read from the fitted curve at half-maximal effect.

The test is described as follows: qHTS of TDP-43 Inhibitors: NCGC Sytravon Library Screen. Also: nearly all actives have a fitted effect of over 55% in size. To be noted: yeast TDP-43 toxicity rescue, BacTiter-Glo growth, 24 h; series mostly up to 46.1 µM. The source says: The goal of this project is to identify new chemical probes capable of reversing the toxicity associated with TDP-43 which is associated with frontotemporal lobar degeneration and amyotrophic lateral sclerosis. These compounds will provide a complementary approach to deciphering the tangled mechanisms of toxicity and protection that we have uncovered through genome-wide genetic screens and are beginning to uncover in a large-scale proteomics analysis with mass spectroscopy. To this end, a miniaturized assay was developed to be screened against the Molecular Libraries Small Molecule Repository (MLSMR) to discover TDP-43 inhibitors. Please note that in the set-up this yeast-based assay compounds that inhibit as TDP-43, have a read-out as activators. NIH Chemical Genomics Center [NCGC] NIH Molecular Libraries Probe Centers Network [MLPCN] Assay Submitter (PI): Susan Lindquist, Whitehead Institute/MIT MLPCN Grant: R21 NS060957
Dispense 2.5 microL yeast galactose medium per 1536-well plate, pin compound, dispense 2.5 microL TDP-43 expressing yeast in galactose medium at OD600=0.02 (pregrown in raffinose medium to mid-log phase) per well, incubate for 24 hr at 30 deg C, and cell growth will be measured using 5 microL of Bactiter/Glo reagent to entire plate and read using Luminescence Protocol in ViewLux.
In general terms: Quantitative high-throughput screening tests each substance at several concentrations.
With `CC(C(=O)Nc1ccc(F)c(F)c1F)N1CCCCCC1` (stereo not given), the Potency result is “inactive”.
With `CC(CN1CCC(n2nccc2NC(=O)C2CCCC2)CC1)c1ccccc1` (stereo not given), the Potency result was “inactive”.
The same measure for `Cc1ccc(SCC(=O)NNC(=O)c2ccc(S(C)(=O)=O)cc2)cc1`: “inactive”.
On to `NS(=O)(=O)c1cccc(NC(=O)CN2CCCc3ccccc32)c1`, for which the Potency entry is “inactive”.
As to `O=C(Cc1ccccc1)Nc1c(Cl)ccc2nsnc12`, the Potency result was “inactive”.
With `CC(=O)C1=C(C)NC2=C(C(=O)CC(C)(C)C2)C1C` (stereo not given), the Potency result was “inactive”.
In the case of `CCOc1ccccc1Oc1cn[nH]c1-c1ccc(OC)cc1O`, the Potency is 15.8 µM (active).
For `COC(=O)c1ccc(CN2CCC(CO)(Cc3ccc(OC)cc3)CC2)cc1` the value was “inactive”.
On to `O=C(CN1C(=O)NC2(CCCCCC2)C1=O)Nc1ccc([N+](=O)[O-])cc1`, for which the Potency result was “inactive”.
Turning to `O=C(C1CCN(Cc2ccc(Cl)cc2)CC1)N1CCN(Cc2ccc3c(c2)OCO3)CC1`, the Potency result was “inactive”.
Take `Cc1ccc(C(=O)NC2CCN(C(=O)Nc3ccc(F)cc3)CC2)cc1`: the Potency result was “inactive”.
Take `COc1ccc(-c2[nH]ncc2CN(C)Cc2cc(C)[nH]n2)c(F)c1`: the Potency entry was “inactive”.
Turning to `CC(C)(C)c1ccc(CN2C(=O)c3ccccc3S2(=O)=O)cc1`, the Potency result was “inactive”.
In the case of `CN(C)C(CNC(=O)c1cccc(C#N)c1)c1ccco1` (stereo not given), the Potency entry was “inactive”.
In the case of `O=C(c1cccs1)c1cn(CCOc2ccc(Cl)cc2)c2ccccc12`, the Potency result is “inactive”.
For `Cc1ccc(-c2noc(CNC(=O)c3ccoc3C)n2)cc1`, the Potency result was “inactive”.
For the compound `O=C(COC(=O)c1ccncc1)Nc1ccc2c(c1)OCO2`, the Potency result was “inactive”.
The same measure for `O=c1[nH]oc(O)c1-c1ncc(C(F)(F)F)cc1Cl`: “inactive”.
As for `CCOC(=O)Cc1csc(NC(=O)CSc2ccc(Br)cc2)n1`, the Potency was 12.6 µM (active).
`O=c1c(-c2ccc(Cl)cc2)[n+]([O-])c2ccccc2n1OCc1nc2ccccc2[nH]1`: the Potency entry was “inactive”.
Regarding `COc1ccc(N2CCN(c3ccc([N+](=O)[O-])cc3Cl)CC2)cc1`, the Potency result was “inactive”.
For `O=C(CCc1c[nH]c2ccccc12)NCCOc1ccccc1` the value was “inactive”; for `COc1ccc(OCC(=O)NNC(=O)c2cccc(C)c2)cc1`, “inactive”.
In the case of `Cc1ccc(C)c(NC(=O)c2ccc3nccnc3c2)c1`, the Potency entry is “inactive”.
For `CCn1cc(C(=O)NCC(=O)NC(C)(C)CO)c(=O)c2cc3c(cc21)OCO3`, the Potency entry is “inactive”.
As for `COc1ccc(C(C(=O)NC2CCCC2)N(CCCO)C(=O)Cn2nnc(-c3ccc(C)o3)n2)cc1` (stereo not given), the Potency result is “inactive”.
As to `CCc1cc(-c2nnc(SCC(=O)NC3CC3)n2C)cs1`, the Potency entry was “inactive”.
In the case of `COc1ccc(CN2CCC(C)(Oc3cccc(F)c3)C2)c2ccccc12` (stereo not given), the Potency entry was “inactive”.
On to `COc1cccc(CC(=O)Nc2nc(-c3ccc(OC)c(OC)c3)cs2)c1`, for which the Potency entry was “inactive”.
Consider `CCOC(=O)C1CCN(c2ccc(C(=O)O)cc2[N+](=O)[O-])CC1`, for which the Potency result was “inactive”.
On to `COc1cccc(CNc2nc(C(F)(F)F)nc3ccccc23)c1`, for which the Potency was 15.8 µM (active).
The same measure for `COc1ccc(CNC(=O)CN2C(=O)c3ccccc3S2(=O)=O)cc1`: “inactive”; for `O=C(NCc1ccc(F)cc1)c1cc(C2CCCCN2C(=O)c2cccs2)on1` (stereo not given): “inactive”; for `O=C1NC(c2ccc(-c3ccccc3[N+](=O)[O-])o2)C(C(=O)c2ccc(Cl)cc2)C(O)(C(F)(F)F)N1` (stereo not given): “inactive”.
Turning to `CC(C(=O)O)n1cnc2sc3c(c2c1=O)CCCC3` (stereo not given), the Potency entry is “inactive”.
Take `Cc1ccc(Cl)cc1NC(=S)N(CCN(C)C)Cc1cccs1`: the Potency result is “inactive”.
Regarding `COc1ccc(S(=O)(=O)N2CCOCC2)cc1NC(=O)CSc1nnc(NC2CC2)s1`, the Potency entry is “inactive”.
As to `O=C(O)CC1(CC(=O)Nc2cccc(C(F)(F)F)c2)CCCC1`, the Potency entry was “inactive”.
As to `O=C(Nc1ccc(F)cc1)N1CCN(c2ccc(F)cc2)CC1`, the Potency entry was “inactive”.
Turning to `CN(C)c1ccnc(Nc2ccc(F)cc2)c1C#N`, the Potency entry is “inactive”.
`CC(C)(C)NC(=O)C(=O)NN=C1CCCCCCC1`: the Potency result is “inactive”.
On to `Cc1ccc(/C=N/NC(=O)CN2CCN(Cc3ccccc3)CC2)s1`, for which the Potency entry is “inactive”.
For `COc1ccc(C(=O)OCc2cc(=O)n3ccsc3n2)cc1F`, the Potency result was “inactive”.
Turning to `Cc1ccc(NC(=O)CSc2nnc(CNC(=O)c3ccccc3F)o2)cc1`, the Potency entry is “inactive”.
The same measure for `Cc1ccc(C)c(NC(=O)CN(C)C(=O)COc2ccc3ccccc3c2)c1`: “inactive”; for `CC(C)(C)c1ccccc1NC(=O)CN1C(=O)NC2(CCCC2)C1=O`: “inactive”; for `O=C(CCn1nnc2ccccc2c1=O)N[C@@H](Cc1c[nH]c2ccccc12)C(=O)O`: “inactive”.
The same measure for `CCN(CC)C(=O)CN(c1cccc([N+](=O)[O-])c1)S(=O)(=O)c1ccccc1`: “inactive”.
The same measure for `Cc1ccc(OCc2n[nH]c(=S)n2-c2ccc(C)cc2)cc1`: “inactive”.
In the case of `Cc1nc2c(OCc3cccc(Cl)c3)cccn2c1N(C)CC1CC1`, the Potency entry was “inactive”.
For `S=C(Nc1ccc(Br)cc1Cl)NC1CCN(Cc2ccccc2)CC1` the value was “inactive”; for `CN(Cc1nc2ccccc2s1)C(=O)c1ccc(F)cc1`, “inactive”.
With `c1cc(-c2ccc3[nH]ccc3c2)n2ccnc2c1`, the Potency entry is “inactive”.
Consider `CNCC(O)CN1CCN(c2ccccc2OC)CC1` (stereo not given), for which the Potency entry is “inactive”.
As for `Cc1cc(C)cc(NC(=O)CSc2ccccc2)c1`, the Potency result is “inactive”.
